# Assay results as given in PubChem BioAssay (EPA / NIEHS).
# Active and inactive are the calls of the source. Rule for the calls: active = hit-call score of the fitted dose curve at least 0.9, where 1 is the maximum; inactive = score below 0.9.
# Experiment: BSK_3C_Vis: BioMAP Diversity Plus: 3C Assay for Morphology Visualization (AID 2283025);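 note: fitted both ways so gain or loss versus DMSO counts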
# Settings: primary human endothelial cells (HUVEC)
# Description: BSK_3C is a cell-based, multiplexed-readout assay that uses umbilical vein endothelium, a human vascular primary cell, with measurements taken at 24 hours after chemical dosing in a 96-well plate.BSK_3C_Vis is an assay component measured in the BSK_3C assay. It measures NA related to cell morphology using light microscopy technology.Data from the assay component BSK_3C_Vis was analyzed into 1 assay endpoint. This assay endpoint, BSK_3C_Vis, was analyzed with bidirectional fitting relative to DMSO as the negative control and baseline of activity. Using a type of morphology reporter, gain or loss-of-signal activity can be used to understand changes in the background control. Furthermore, this assay endpoint can be referred to as a secondary readout, because this assay has produced multiple assay endpoints where this one serves a background control function. To generalize the intended target to other relatable targets, this assay endpoint is annotated to the cell morphology intended target family, where the subfamily is cell conformation.
# The levels of cell surface (or secreted, indicated by the prefix "s") biomarker endpoints were measured by ELISA. Overt cytotoxicity to cells in confluent adherent cultures (all systems other than the BT system) was assessed by measuring total protein levels using sulforhodamine B (SRB) staining in parallel cultures at the time of biomarker measurements, indicated as SRB endpoints. For proliferation assays for adherent cell types, individual cell types are cultured at sub-confluence and relative cell numbers quantified by SRB staining at time points optimized for each system (48 h: 3C and CASM3C systems; 72 h: BT and HDF3CGF systems; 96 h: SAg system). SRB was performed by staining cells with 0.1% SRB after fixation with 10% TCA and reading wells at 560 nm.Viability and proliferation of PBMC (T cells) was quantified by Alamar Blue reduction for the SAg and BT systems. For PBMC viability (referred to as PBMC Cytotoxicity within the assay endpoint names), cells were plated (75,000/well in a 96-well plate) and then chemical samples added for 1 h before addition of activators, SEB and TSST-1 (20 ng/mL final concentration each). Cells were incubated for 90 h. Then, Alamar Blue (20 uL/well) (Invitrogen, Cat DAL1100) was added for 6 h, and the plates were read with a fluorescence microplate reader at 546/580 nm (excitation/emission). For PBMC proliferation, cells were plated and activated as above but incubated for only 16 h prior to addition of Alamar Blue. Plates were read after 6 h.
SMILES,outcome,AC50
CCc1c(Br)c(Br)c(Br)c(Br)c1Br,inactive,–
O[Si](c1ccccc1)(c1ccccc1)c1ccccc1,–,37.4 µM (active)
CCN(CC)c1ccc2c(C)cc(=O)oc2c1,–,37.5 µM (active)
CS(C)(=O)=O,inactive,–
CO[Si](OC)(c1ccccc1)c1ccccc1,–,37.4 µM (active)
CCCCCCC(C)OC(=O)CCCCC(=O)OC(C)CCCCCC (configuration not stated),inactive,–
Oc1ccc(Nc2ccccc2)cc1,inactive,–
CCCCOCCOCCOC(=O)CCCCC(=O)OCCOCCOCCCC,inactive,–
CCCCCCCOC(=O)c1ccccc1C(=O)OCCCCCCC,inactive,–
CCc1ccc(C(c2ccc(CC)cc2)C(Cl)Cl)cc1,–,13 µM (active)
C#C[C@]1(O)CC[C@H]2[C@@H]3CCc4cc(OC)ccc4[C@H]3CC[C@@]21C,–,37.5 µM (active)
Nc1ccc([N+](=O)[O-])cc1O,inactive,–
C=CC/C=C/C/C=C/C/C=C/C,inactive,–
CCCCCCCCCCCCCCCC[N+](C)(C)Cc1ccccc1,–,2.96 µM (active)
CC(CCl)OP(=O)(OC(C)CCl)OC(C)CCl (configuration not stated),inactive,–
CC(=O)Nc1ccc(N=Nc2cc(C)ccc2O)cc1,–,39.6 µM (active)
CCCCNc1ccccc1,inactive,–
